In article PMC7862700, “An all-to-all approach to the identification of sequence-specific readers for epigenetic DNA modifications on cytosine” one finds binding signal data, which are given here for three sequences.

What all share (test): DAPPL (digital affinity profiling via proximity ligation, sequencing); 10 mM Tris-HCl pH 7.5, 50 mM NaCl, 1 mM DTT, 4% glycerol, room temperature, 30 min; GST-TFs on glutathione beads, 16-mer random dsDNA library, 0.1% formaldehyde crosslink after washing; high values mean tight binding
Conditions in all cases: protein: recombinant; tags: N-terminal GST; dsDNA, one strand shown

One assay addresses T1, ELK4 (Homo sapiens, UniProt P28324-2 1-405).
T1 sequence: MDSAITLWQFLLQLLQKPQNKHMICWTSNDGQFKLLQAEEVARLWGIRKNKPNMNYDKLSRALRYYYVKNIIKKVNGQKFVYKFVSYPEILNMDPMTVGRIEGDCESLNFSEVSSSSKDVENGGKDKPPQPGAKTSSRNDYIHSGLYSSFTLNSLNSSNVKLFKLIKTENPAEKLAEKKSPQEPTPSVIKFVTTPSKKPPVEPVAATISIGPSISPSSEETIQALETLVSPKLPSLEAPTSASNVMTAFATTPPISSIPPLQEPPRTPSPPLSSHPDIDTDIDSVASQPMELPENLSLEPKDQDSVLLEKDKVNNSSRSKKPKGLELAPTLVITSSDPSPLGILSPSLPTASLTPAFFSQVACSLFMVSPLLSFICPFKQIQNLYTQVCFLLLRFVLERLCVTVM
An outline of the steps:
(§1)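 Binding signal is given per hexamer as its read frequency for a factor divided by its frequency in the tag-only sample. GST-fused human transcription factors were expressed in yeast, captured on glutathione beads, barcoded with DNA and pooled with that sample, then incubated with 200 nmole of a 16-mer random double-stranded DNA library in Tris/NaCl/DTT/glycerol buffer for 30 min at room temperature. The pools were then washed, crosslinked, proximity-ligated, amplified by PCR and sequenced on an Illumina NextSeq500.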

The next assay deals with T2, EHF (Homo sapiens, UniProt Q9NZC4 1-300).
T2 sequence: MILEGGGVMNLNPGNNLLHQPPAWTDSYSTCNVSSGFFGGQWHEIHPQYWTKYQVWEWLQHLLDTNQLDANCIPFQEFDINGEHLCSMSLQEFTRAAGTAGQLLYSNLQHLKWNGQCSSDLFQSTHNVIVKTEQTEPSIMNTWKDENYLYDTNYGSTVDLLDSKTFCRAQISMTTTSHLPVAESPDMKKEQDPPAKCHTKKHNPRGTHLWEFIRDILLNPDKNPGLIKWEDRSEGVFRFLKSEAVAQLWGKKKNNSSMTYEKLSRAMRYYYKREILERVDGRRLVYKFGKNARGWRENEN
An outline of the steps: as §1

A further assay concerns the target ELF4 (Homo sapiens, UniProt Q99607 1-663). An outline of the steps: as §1
Another assay has as its target T3, ETV2 (Homo sapiens, UniProt O00321 1-342).
T3 sequence: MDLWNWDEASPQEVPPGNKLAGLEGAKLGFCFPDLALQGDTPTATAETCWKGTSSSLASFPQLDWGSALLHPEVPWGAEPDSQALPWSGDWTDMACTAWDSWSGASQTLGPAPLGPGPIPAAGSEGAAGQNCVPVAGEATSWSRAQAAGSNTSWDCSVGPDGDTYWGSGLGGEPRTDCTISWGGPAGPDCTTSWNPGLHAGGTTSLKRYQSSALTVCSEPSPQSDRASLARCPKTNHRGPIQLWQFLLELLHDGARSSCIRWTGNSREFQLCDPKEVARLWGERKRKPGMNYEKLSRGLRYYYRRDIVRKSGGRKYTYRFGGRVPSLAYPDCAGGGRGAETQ
An outline of the steps:
as §1

The target in a further assay is T4, ETV7 (Homo sapiens, UniProt Q9Y603 1-341).
T4 sequence: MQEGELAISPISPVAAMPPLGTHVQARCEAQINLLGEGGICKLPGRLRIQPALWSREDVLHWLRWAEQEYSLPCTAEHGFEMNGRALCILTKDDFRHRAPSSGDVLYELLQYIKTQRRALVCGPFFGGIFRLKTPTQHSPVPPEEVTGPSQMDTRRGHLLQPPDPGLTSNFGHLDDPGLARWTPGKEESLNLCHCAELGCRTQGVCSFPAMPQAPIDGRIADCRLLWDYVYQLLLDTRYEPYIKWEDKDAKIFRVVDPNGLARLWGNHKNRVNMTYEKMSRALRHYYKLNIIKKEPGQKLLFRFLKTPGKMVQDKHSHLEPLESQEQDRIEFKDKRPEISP
An outline of the steps:
as §1

The target in another assay is T5, ETV3 (Homo sapiens, UniProt P41162-2 1-143).
T5 sequence: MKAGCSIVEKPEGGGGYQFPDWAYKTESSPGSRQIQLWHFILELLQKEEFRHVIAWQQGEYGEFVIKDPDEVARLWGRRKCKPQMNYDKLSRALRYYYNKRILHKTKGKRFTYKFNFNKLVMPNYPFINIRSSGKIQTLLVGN
An outline of the steps: as §1

The next assay addresses T6, ELK1 (Homo sapiens, UniProt P19419 1-428).
T6 sequence: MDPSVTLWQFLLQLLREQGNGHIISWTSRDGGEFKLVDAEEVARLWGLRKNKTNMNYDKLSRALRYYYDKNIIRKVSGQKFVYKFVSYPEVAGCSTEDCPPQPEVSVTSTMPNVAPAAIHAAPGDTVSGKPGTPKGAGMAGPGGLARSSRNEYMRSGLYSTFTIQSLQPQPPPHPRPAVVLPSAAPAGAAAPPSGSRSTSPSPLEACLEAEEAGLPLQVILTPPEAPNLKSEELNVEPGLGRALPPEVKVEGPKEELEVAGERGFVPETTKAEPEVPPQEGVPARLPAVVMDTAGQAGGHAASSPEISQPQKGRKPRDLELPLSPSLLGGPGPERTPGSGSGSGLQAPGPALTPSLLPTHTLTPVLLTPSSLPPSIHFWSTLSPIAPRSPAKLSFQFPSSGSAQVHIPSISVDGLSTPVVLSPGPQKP
An outline of the steps: as §1

The target in another assay is T7, GABPA (Homo sapiens, UniProt Q06546 1-454).
T7 sequence: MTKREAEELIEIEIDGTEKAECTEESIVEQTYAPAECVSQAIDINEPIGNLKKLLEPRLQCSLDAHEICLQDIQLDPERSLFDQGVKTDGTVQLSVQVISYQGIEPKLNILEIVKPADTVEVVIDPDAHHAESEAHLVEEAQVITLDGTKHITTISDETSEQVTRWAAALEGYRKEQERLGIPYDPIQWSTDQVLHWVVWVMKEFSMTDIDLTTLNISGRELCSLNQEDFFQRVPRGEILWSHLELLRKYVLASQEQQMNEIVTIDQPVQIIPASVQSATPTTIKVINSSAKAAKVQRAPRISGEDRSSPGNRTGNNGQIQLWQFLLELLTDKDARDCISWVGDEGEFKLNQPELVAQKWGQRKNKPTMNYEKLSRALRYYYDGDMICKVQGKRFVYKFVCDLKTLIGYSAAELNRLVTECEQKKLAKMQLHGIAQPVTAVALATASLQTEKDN
An outline of the steps:
as §1

The target of another assay is ELF1 (Homo sapiens, UniProt P32519 1-619). An outline of the steps:
as §1

The target of the next assay is T8, ELK3 (Homo sapiens, UniProt P41970 1-407).
T8 sequence: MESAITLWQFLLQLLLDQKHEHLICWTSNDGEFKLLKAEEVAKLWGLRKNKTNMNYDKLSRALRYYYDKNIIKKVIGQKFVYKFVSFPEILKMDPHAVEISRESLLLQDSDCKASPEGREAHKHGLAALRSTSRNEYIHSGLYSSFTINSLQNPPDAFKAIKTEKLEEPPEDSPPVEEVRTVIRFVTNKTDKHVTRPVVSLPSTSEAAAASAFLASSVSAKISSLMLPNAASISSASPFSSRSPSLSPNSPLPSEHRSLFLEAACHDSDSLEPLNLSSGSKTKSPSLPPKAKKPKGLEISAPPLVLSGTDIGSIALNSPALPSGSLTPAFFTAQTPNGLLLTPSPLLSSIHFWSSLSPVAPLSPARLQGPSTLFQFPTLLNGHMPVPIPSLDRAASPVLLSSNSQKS
In a few lines:
as §1

In a further assay the target is T9, ELF3 (Homo sapiens, UniProt P78545 1-371).
T9 sequence: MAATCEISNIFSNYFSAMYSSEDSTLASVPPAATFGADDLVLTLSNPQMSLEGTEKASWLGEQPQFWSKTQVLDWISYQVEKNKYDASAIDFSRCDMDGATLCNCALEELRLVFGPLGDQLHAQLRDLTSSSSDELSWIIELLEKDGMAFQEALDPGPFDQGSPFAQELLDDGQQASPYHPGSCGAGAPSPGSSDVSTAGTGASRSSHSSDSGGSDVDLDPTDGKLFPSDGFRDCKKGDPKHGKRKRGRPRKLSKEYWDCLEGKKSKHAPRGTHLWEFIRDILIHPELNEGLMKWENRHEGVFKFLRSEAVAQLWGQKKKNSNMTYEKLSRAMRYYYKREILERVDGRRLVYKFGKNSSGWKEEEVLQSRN
In a few lines: as §1

Another assay has as its target T10, ERF (Homo sapiens, UniProt P50548 1-548).
T10 sequence: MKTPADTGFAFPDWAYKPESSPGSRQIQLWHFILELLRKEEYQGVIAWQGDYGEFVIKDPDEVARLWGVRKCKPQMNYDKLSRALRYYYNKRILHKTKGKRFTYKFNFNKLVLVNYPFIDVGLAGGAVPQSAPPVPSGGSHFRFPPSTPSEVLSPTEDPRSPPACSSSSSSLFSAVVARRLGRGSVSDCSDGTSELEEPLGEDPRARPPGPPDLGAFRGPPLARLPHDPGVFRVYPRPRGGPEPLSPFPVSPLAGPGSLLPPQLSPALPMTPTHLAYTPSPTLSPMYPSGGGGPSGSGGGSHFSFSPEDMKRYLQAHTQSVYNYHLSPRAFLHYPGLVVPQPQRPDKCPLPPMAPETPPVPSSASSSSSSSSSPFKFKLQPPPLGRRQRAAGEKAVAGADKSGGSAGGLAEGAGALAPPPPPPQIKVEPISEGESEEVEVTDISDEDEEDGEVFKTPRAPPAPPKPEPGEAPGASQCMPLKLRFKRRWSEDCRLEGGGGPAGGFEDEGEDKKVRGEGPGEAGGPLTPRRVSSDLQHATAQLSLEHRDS
An outline of the steps:
as §1

For a further assay, the target named is T11, SPDEF (Homo sapiens, UniProt O95238 1-335).
T11 sequence: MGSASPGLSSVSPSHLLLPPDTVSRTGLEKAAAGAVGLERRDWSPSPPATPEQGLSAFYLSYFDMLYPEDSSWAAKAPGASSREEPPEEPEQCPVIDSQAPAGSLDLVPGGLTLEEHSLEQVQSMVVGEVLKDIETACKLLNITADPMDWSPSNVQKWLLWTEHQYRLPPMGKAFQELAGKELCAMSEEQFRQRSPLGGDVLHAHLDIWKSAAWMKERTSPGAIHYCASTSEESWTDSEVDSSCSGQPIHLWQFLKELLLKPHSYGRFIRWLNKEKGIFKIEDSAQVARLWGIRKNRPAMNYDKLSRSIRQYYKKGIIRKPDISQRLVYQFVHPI
In a few lines: as §1

Another assay has as its target ETV6 (Homo sapiens, UniProt P41212 1-452). In a few lines:
as §1

ELF1, sequence (P32519 whole entry): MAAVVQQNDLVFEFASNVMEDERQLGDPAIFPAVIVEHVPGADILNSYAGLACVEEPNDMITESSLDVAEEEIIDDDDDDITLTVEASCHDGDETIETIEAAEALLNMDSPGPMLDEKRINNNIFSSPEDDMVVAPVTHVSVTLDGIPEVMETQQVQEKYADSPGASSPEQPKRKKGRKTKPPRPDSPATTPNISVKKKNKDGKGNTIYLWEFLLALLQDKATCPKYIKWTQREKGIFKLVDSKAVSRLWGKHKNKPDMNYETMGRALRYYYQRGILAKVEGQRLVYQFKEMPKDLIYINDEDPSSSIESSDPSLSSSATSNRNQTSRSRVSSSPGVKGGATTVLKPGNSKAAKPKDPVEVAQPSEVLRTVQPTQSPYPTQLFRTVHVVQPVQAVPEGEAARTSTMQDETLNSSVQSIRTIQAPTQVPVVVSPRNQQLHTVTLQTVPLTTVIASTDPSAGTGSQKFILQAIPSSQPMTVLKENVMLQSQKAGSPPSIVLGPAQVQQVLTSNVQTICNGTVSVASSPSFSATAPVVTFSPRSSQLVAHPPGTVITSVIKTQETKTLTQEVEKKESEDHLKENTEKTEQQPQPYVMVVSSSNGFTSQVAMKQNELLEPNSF
ELF4, sequence (Q99607 whole entry): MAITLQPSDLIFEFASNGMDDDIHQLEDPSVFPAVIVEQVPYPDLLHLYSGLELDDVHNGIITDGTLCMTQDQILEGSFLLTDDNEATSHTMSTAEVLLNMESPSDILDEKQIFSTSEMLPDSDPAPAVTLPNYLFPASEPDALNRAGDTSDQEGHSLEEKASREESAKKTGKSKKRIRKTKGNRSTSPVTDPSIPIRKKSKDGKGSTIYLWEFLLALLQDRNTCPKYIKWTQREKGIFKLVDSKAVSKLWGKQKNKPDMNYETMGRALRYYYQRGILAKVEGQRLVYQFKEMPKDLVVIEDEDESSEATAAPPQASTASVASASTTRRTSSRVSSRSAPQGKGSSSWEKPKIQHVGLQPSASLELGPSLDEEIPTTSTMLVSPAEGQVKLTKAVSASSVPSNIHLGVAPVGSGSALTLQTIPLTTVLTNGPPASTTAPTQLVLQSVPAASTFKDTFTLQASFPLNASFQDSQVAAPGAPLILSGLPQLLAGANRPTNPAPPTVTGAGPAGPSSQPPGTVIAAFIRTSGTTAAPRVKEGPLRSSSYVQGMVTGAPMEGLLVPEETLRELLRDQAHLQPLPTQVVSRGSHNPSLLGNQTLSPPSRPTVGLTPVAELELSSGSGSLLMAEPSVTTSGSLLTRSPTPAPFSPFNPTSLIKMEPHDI
ETV6, sequence (P41212 whole entry): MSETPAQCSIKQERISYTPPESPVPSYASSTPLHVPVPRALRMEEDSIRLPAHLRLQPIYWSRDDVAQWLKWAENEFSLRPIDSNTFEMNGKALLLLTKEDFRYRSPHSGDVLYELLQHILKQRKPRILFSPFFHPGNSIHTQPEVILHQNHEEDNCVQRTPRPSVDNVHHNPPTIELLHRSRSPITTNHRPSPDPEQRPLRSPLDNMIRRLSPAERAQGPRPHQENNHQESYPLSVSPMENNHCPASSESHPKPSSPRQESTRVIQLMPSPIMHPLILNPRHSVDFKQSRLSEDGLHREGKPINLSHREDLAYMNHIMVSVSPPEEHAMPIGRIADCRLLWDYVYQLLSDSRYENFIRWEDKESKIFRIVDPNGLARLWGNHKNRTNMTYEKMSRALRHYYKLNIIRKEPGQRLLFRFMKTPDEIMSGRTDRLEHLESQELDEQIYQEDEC

For the sequence CTGAGG, the binding signal in the assay with ELK4 is 1.02 fold enrichment (6-mer frequency, TF over GST control).
Consider AACAGA, for which the binding signal with EHF is 1.06 fold enrichment (6-mer frequency, TF over GST control); with ELF4, 1.02 fold enrichment (6-mer frequency, TF over GST control); with ELK4 it was 1.1 fold enrichment (6-mer frequency, TF over GST control); with ETV2, 1.01 fold enrichment (6-mer frequency, TF over GST control); in the assay with ETV7 it was 1.02 fold enrichment (6-mer frequency, TF over GST control); with ETV3 it was 1.01 fold enrichment (6-mer frequency, TF over GST control).
In the case of CAAACG, the binding signal is 1.04 fold enrichment (6-mer frequency, TF over GST control) with ELK1; 1.05 fold enrichment (6-mer frequency, TF over GST control) with GABPA; 1.04 fold enrichment (6-mer frequency, TF over GST control) with ELF1; 1.07 fold enrichment (6-mer frequency, TF over GST control) with ELK3; 1.05 fold enrichment (6-mer frequency, TF over GST control) in the assay with ELK4; 1.02 fold enrichment (6-mer frequency, TF over GST control) with ETV2. Further, the binding signal in the assay with ELF3 is 1.06 fold enrichment (6-mer frequency, TF over GST control); with ERF it was 1.03 fold enrichment (6-mer frequency, TF over GST control); with SPDEF, 1.02 fold enrichment (6-mer frequency, TF over GST control); with ETV3, 1.04 fold enrichment (6-mer frequency, TF over GST control); with ETV6, 1.02 fold enrichment (6-mer frequency, TF over GST control).
